Laboratory results: PubChem BioAssay (EPA / NIEHS)
Calls of active or inactive are those of the source. The calls were made as follows: active = hit-call score of the fitted dose curve at least 0.9, where 1 is the maximum; inactive = score below 0.9.

Read-out: Protein phosphatase 2A (PPP2R4), PTPA (gene 5524)
Experiment: LTEA_HepaRG_PPP2R4: Life Technologies and Expression Analysis (LTEA) Assay for Protein phosphatase 2A (PPP2R4) using HepaRG (AID 2283522)
Details: mRNA level, 48 h; actives raise or lower the signal
Experimental: LTEA_HepaRG is a cell based, multiplexed-readout assay that uses HepaRG, a human liver cell line, with measurements taken at 48 hours after chemical dosing on a 96-well plate.LTEA_HepaRG_PPP2R4 is one of 102 assay component(s) measured in the LTEA HepaRG cell culture assay. It is a marker of Cell proliferation, survival, death.Data from the assay component LTEA_HepaRG_PPP2R4 was analyzed into 1 endpoint. This assay endpoint, LTEA_HepaRG_PPP2R4, was analyzed with bidirectional fitting relative to DMSO as the negative control and baseline of activity. Using a type of inducible reporter, measures of mRNA induction for gain or loss-of-signal activity can be used to understand regulation of transcription factor activity. To generalize the intended target to other relatable targets, this assay endpoint is annotated to the phosphatase intended target family, where the subfamily is serine/threonine phosphatase.
A total of 1060 chemcials from the ToxCast library were tested in eight-point concentration-response experiments. Cell culture and cytotoxicity assays were conducted at Thermo Fisher Scientific's Custom Services facility (Madison, WI). A single lot of human HepaRG cells (Thermo Fisher Scientific, Frederick, MD) was used for the cell culture experiments. 96-well format collagen type I coated plates of human HepaRG cells were prepared using established methods. Briefly, cryopreserved HepaRG cells were thawed, plated at a density of approximately 100,000 cells/well in HepaRG Thaw, Plate, and General Purpose media (HPRG770, Thermo Fisher Scientific), and incubated for 48 hours. 0.5% DMSO was selected as vehicle control to balance the requisite need of DMSO in HepaRG cultures to maintain differentiation (for example, baseline metabolism, proportions of hepatocytes vs. cholangiocytes), while enabling further hepatic receptor pathway activation (for example, PXR and CAR) in response to chemical exposure. 48 hours after plating, the culture medium was replaced with HepaRG Serum-Free Incudtion Media. Cells were exposed to each test chemical in duplicate and maintained in CO2 incubators for another 48 hours. Chemical plates were thawed to room temperature and 200x concentrations of treatment groups were prepared. 8-point conentration-reponse curves were made with the highest exposure at 100 uM, followed by half-log dilutions, all in 0.5% DMSO. Each test plate contained variouse controls, induction positive controls (1mM phenobarbital), cytotoxicity positive controls ([…] aflatoxin B1), vehicle controls (0.5% DMSO), and total lysis controls (0.5% DMSO). Cell morphology images were taken using an Essen IncuCyte FLR automated microscope, with six 96-well plates imaged in about 24 minutes. Images were captured and exported and JPEG files. Spent culture media was transfered to black-well plates for the LDH assay, and remaining media was sorted at -80 C for later use. Cells were treated with RLT buffer and frozen until shipped for gene expression analysis. Total RNA was isolated from the cell suspension in 75 uL of Buffer RLT (Qiagen, Germantown, MD 20874) by Quintiles/Expression Analysis (Durham, NC) using a custom isolation procedure. Total RNA from each plate well was transferred to a preamplification plate. Fluidigm's 96.96 Dynamic ArrayTM (Fluidigm, Amsterdam, the Netherlands) technology was used for gene expression analyses by quantitative reverse transcription polymerase chain reaction (qRT-PCR, performed by Quintiles/Expression Analysis, Durham, NC)89. Standard TaqManTM Assays (Applied Biosystems/ThermoFisher Scientific, Foster City, CA) were used to assess the expression of 93 genes selected based on their selectivity and sensitivity to important hepatic receptors known to be modulated by environmental chemicals; importance in human hepatocyte functionality; and hepatotoxicity. […]

Row | SMILES | outcome | AC50
1 | COc1ccccc1N | inactive | –
2 | N#Cc1cccnc1 | inactive | –
3 | Oc1cc(Cl)c(Cl)cc1Cl | inactive | –
4 | O=C(O)C1(c2ccc3c(c2)OC[C@H](Cc2ccc(-c4ccccc4)cc2)[C@H]3O)CCCC1 | – | 80.5 µM (active)
5 | OCCN(CCO)CCO | inactive | –
6 | O=C(N[C@H]1CN2CCC1CC2)c1ccc2c(c1)OCCO2 | inactive | –
7 | Cc1cc(C)cc(C)c1 | inactive | –
8 | CC(C)(C)c1ccccc1O | inactive | –
9 | Clc1cccc(Cl)c1 | inactive | –
10 | CCCCCCCCCCCCc1cccc(S(=O)(=O)O)c1 | inactive | –
11 | CC(C)O.CC(C)O.OCCN(CCO)CCO.OCCN(CCO)CCO.[Ti] | inactive | –
12 | CN(C)C(=S)S | inactive | –
13 | Oc1c(Cl)cc(Cl)cc1Cl | inactive | –
14 | Clc1cccc(Cl)c1Cl | inactive | –
